According to PubChem BioAssay (Tox21):
Several values for one entry are separate records, joined by “and”; a condition that tells them apart may be missing. Identical values can stand only once. Values without a mark were called inactive. Records with an inconclusive call do not appear. A call without a number means that no potency is given here. Activity calls are given as the source filed them. Unless noted, the call rests on the fitted dose curve; in most records, active means well fitted curve in the direction sought with a large enough effect in the repeat runs; inconclusive means weak or mixed curves; inactive means no such curve, though single readings can be large; an effect the other way counts as inactive or inconclusive.

Experiments:
[1] = qHTS assay to test for compound auto fluorescence at 535 nm (green) in HEK293 cells (AID 720680)
[2] = qHTS assay to test for compound auto fluorescence at 460 nm (blue) in HEK293 cell free culture (AID 720681)
How it was run: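 Blue fluorescence (Ex 405/Em 460 nm, triamterene-equivalent) was read immediately after pin transfer of compound or DMSO into medium (DMEM, 10% FBS) without cells.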

[3] = qHTS assay to test for compound auto fluorescence at 535 nm (green) in HEK293 cell free culture (AID 720682)
How it was run: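 Using fluorescein as calibrant, autofluorescence was quantified at 485/535 nm in cell-free DMEM containing 10% FBS after pintool addition of compound or vehicle.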

[4] = qHTS assay to test for compound auto fluorescence at 590 nm (red) in HEK293 cell free culture (AID 720683)
How it was run: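 Red-channel autofluorescence of compounds in culture medium (DMEM, 10% FBS), no cells, measured at 540/590 nm. Rose Bengal sodium is the reference fluorophore for equivalence.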

[5] = qHTS assay to test for compound auto fluorescence at 590 nm (red) in HepG2 cell free culture (AID 720684)
How it was run: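 No cells present: MEM + 10% FBS only. Compound pinned in, red label read (540/590 nm). Activity = fluorescence equivalent to Rose Bengal sodium.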

[6] = qHTS assay to test for compound auto fluorescence at 460 nm (blue) in HepG2 cell free culture (AID 720685)
How it was run: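 Cell-free plates of MEM plus 10% FBS received 23 nL compound or DMSO vehicle; blue-channel (405/460 nm) intensity scored against triamterene as reference fluorophore.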

[7] = molecular target: Glucocorticoid receptor (Homo sapiens) (UniProt P04150); experiment: qHTS assay to identify small molecule agonists of the glucocorticoid receptor (GR) signaling pathway (AID 720691; active means well fitted activation curve with a large enough effect in the signal ratio in the repeat runs, not every such curve was filed as active; the % refers to the signal ratio); settings: GR-bla HeLa, beta-lactamase reporter ratio, 18 h; activation: at 62.4 µM (top of the series)
How it was run: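 Compounds in DMSO, alongside positive controls, were added to GR-bla HeLa reporter cells and incubated 18 h at 37 C; GRE-driven beta-lactamase was detected by fluorescence after 2 h with FRET substrate at room temperature.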

[8] = molecular target: Glucocorticoid receptor (Homo sapiens) (UniProt P04150); experiment: qHTS assay to identify small molecule antagonists of the glucocorticoid receptor (GR) signaling pathway (AID 720692; active means well fitted inhibition curve with a large enough effect in the signal ratio in the repeat runs, not every such curve was filed as active; the % refers to the signal ratio; further: potency means the concentration at half of the fitted maximal effect)
How it was run: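 In a 1536-well cell format, compounds were added 4 h after seeding GR-bla HeLa cells, together with dexamethasone at 5 nM final; reporter activity was measured by FRET-substrate fluorescence following 18 h at 37 C.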

[9] = qHTS assay to identify small molecule antagonists of the glucocorticoid receptor (GR) signaling pathway - cell viability counter screen (AID 720693); further: nearly all actives have a fitted effect of over 55% in size; further: potency means the concentration at half of the fitted maximal effect
[10] = qHTS assay for identifying genotoxic compounds that show differential cytotoxicity against isogenic chicken DT40 cell lines with known DNA damage response pathways - wild type cell line (AID 743012); further: nearly all actives have a fitted effect of over 60% in size; further: potency means the concentration at half of the fitted maximal effect
How it was run: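 Viability of DNA repair-proficient chicken DT40 cells was assessed by CellTiter-Glo luminescence following 40 h compound exposure at 37 C/5% CO2.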

[11] = qHTS assay for identifying genotoxic compounds that show differential cytotoxicity against isogenic chicken DT40 cell lines with known DNA damage response pathways - Rev3 mutant cell line (AID 743014); further: nearly all actives have a fitted effect of over 55% in size
[12] = qHTS assay for identifying genotoxic compounds that show differential cytotoxicity against isogenic chicken DT40 cell lines with known DNA damage response pathways - Rad54/Ku70 mutant cell line (AID 743015); further: nearly all actives have a fitted effect of over 60% in size; further: potency means the concentration at half of the fitted maximal effect
[13] = qHTS assay to identify small molecule antagonists of the androgen receptor (AR) signaling pathway - cell viability counter screen (AID 743033; further: nearly all actives have a fitted effect of over 45% in size)
[14] = qHTS assay to identify small molecule antagonists of the androgen receptor (AR) signaling pathway using the MDA cell line - cell viability counter screen (AID 743041; further: nearly all actives have a fitted effect of over 45% in size)
How it was run: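 Using the breast carcinoma line MDA-kb2 AR-luc, test chemicals were co-incubated with R1881 for 16 h; CellTiter-Fluor reagent, added at 15.5 h, provided a fluorescence measure of live cells.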

[15] = qHTS assay to test for compound auto fluorescence at 460 nm (blue) in HepG2 cells (AID 720687)
How it was run: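 Blue-channel autofluorescence (Ex/Em 405/460 nm, triamterene-equivalent) was measured after 1 hr compound exposure at 37 C, 5% CO2. Cells were HepG2, plated overnight at 37 C in MEM plus 10% FBS.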

[16] = molecular target: Androgen receptor (Homo sapiens) (UniProt P10275); experiment: qHTS assay to identify small molecule agonists of the androgen receptor (AR) signaling pathway using the MDA cell line (AID 743040; further: nearly all actives have a fitted effect of over 20% in size)
How it was run: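 Stable MMTV-luciferase reporter in MDA-kb2 cells; note the promoter carries GR as well as AR response elements. 16 h compound treatment, 37C, 0% CO2; ONE-Glo luminescence endpoint.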

[17] = molecular target: Androgen receptor (Homo sapiens) (UniProt P10275); experiment: qHTS assay to identify small molecule antagonists of the androgen receptor (AR) signaling pathway using the MDA cell line (AID 743042; further: nearly all actives have a fitted effect of over 55% in size; further: potency means the concentration at half of the fitted maximal effect)
How it was run: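 Antagonist mode: compounds plus R1881 agonist added to MDA-kb2 AR-luc cells, incubated 16 h at 37C. Luciferase reporter luminescence quantified, with multiplexed CellTiter-Fluor readout for cell viability.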

[18] = qHTS assay to test for compound auto fluorescence at 535 nm (green) in HepG2 cell free culture (AID 720686)
[19] = molecular target: Androgen receptor (Homo sapiens) (UniProt P10275); experiment: qHTS assay to identify small molecule antagonists of the androgen receptor (AR) signaling pathway (AID 743035; active means well fitted inhibition curve with a large enough effect in the signal ratio in the repeat runs, not every such curve was filed as active; the % refers to the signal ratio; further: potency means the concentration at half of the fitted maximal effect)
How it was run: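 Reporter HEK293 cells were exposed to compounds and R1881 overnight (16 h, 37C); beta-lactamase activity was then quantified by FRET fluorescence.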

[20] = molecular target: Androgen receptor (Homo sapiens) (UniProt P10275); experiment: qHTS assay to identify small molecule agonists of the androgen receptor (AR) signaling pathway (AID 743036; active means well fitted activation curve with a large enough effect in the signal ratio in the repeat runs, with a control signal flat, not every such curve was filed as active; the % refers to the signal ratio)
How it was run: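 In this Tox21 qHTS, 2,000 HEK293 AR-bla cells per well were incubated with compounds for 16 h at 37C and 5% CO2. Fluorescence intensity was recorded 2 h after adding LiveBLAzer B/G FRET substrate at room temperature.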

Sequence of Glucocorticoid receptor (Homo sapiens) (P04150 whole entry, looked up): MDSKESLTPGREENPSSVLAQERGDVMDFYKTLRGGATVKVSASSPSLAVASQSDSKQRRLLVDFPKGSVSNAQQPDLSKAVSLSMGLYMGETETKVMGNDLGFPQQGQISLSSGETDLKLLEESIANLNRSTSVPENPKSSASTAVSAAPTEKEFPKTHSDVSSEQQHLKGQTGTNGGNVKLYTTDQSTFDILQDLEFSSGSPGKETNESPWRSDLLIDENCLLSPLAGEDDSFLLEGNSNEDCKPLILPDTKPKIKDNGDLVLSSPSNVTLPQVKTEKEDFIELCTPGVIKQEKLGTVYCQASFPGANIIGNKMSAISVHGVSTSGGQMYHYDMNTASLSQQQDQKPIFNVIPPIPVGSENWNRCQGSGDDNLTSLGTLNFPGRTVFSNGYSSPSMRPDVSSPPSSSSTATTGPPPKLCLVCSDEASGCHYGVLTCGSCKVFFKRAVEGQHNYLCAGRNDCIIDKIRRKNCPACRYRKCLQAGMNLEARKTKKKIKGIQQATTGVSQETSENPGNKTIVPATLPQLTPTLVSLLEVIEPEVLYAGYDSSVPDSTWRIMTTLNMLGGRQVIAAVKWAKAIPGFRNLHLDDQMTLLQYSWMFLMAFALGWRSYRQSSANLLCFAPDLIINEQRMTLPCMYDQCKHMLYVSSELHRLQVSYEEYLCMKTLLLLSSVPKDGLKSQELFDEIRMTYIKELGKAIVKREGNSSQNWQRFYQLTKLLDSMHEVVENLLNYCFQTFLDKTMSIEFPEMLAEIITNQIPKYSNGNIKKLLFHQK
Sequence of Androgen receptor (Homo sapiens) (P10275 whole entry, looked up): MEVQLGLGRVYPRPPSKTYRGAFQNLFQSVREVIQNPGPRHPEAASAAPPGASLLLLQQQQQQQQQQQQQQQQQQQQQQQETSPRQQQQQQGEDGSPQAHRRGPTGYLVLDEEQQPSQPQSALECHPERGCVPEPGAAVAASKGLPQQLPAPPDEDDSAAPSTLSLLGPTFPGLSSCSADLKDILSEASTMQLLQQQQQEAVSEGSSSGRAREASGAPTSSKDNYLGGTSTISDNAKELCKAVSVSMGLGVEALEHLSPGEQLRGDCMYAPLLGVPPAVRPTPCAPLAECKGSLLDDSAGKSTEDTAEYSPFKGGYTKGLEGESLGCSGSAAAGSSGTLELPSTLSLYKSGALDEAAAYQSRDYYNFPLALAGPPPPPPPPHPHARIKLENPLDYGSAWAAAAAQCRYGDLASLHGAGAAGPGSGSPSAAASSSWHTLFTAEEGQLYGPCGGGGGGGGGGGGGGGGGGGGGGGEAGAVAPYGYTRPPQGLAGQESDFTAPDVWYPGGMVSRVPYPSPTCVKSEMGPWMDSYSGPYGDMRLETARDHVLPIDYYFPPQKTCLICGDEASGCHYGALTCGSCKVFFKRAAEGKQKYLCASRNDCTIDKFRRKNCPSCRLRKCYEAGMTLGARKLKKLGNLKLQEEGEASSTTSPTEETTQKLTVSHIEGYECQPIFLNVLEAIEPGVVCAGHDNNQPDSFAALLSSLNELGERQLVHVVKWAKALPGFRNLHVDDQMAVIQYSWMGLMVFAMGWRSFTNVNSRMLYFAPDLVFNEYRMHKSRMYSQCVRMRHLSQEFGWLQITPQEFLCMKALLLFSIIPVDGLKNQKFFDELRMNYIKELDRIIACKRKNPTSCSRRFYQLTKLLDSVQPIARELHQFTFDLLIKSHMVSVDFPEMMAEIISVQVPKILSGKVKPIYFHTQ

## CCCCON=O
[1]
  outcome: inactive
[2]
  Potency: inactive
[3]
  outcome: inactive
[4]
  outcome: inactive
[5]
  outcome: inactive
[6]
  Potency: inactive
[7]
  Potency: inactive
[8]
  Potency: inactive
[9]
  Potency: inactive
[10]
  Potency: inactive
[11]
  Potency: inactive
[12]
  Potency: inactive
[13]
  Potency: inactive
[14]
  Potency: inactive

## ClC1(Cl)C2(Cl)C3(Cl)C4(Cl)C(Cl)(Cl)C5(Cl)C3(Cl)C1(Cl)C5(Cl)C24Cl (stereo unspecified)
[1]
  outcome: inactive
[2]
  Potency: inactive
[3]
  outcome: inactive
[4]
  outcome: inactive
[5]
  outcome: inactive
[6]
  Potency: inactive
[15]
  Potency: inactive
[7]
  Potency: inactive
[8]
  Potency: inactive
[9]
  Potency: inactive
[10]
  Potency: inactive
[12]
  Potency: inactive
[13]
  Potency: inactive
[16]
  outcome: inactive
[14]
  Potency: inactive
[17]
  Potency: inactive

## CCOP(=O)(OCC)Oc1nc(Cl)c(Cl)cc1Cl
[1]
  outcome: inactive
[2]
  Potency: inactive
[3]
  outcome: inactive
[4]
  outcome: inactive
[5]
  outcome: inactive
[6]
  Potency: inactive
[15]
  Potency: inactive
[7]
  Potency: inactive
[8]
  Potency: 27.4 µM (active)
[9]
  Potency: inactive
[12]
  Potency: 60.8 µM (active)
[13]
  Potency: inactive
[16]
  outcome: inactive
[17]
  Potency: inactive

## CC(C)Br
[1]
  outcome: inactive
[2]
  Potency: inactive
[3]
  outcome: inactive
[4]
  outcome: inactive
[5]
  outcome: inactive
[6]
  Potency: inactive
[15]
  Potency: inactive
[7]
  Potency: inactive
[8]
  Potency: inactive
[9]
  Potency: inactive
[10]
  Potency: inactive
[11]
  Potency: inactive
[12]
  Potency: inactive
[13]
  Potency: inactive
[14]
  Potency: inactive

## CC(=O)O.CC(=O)O.CC(=O)O.CC(=O)O.CC(=O)O.CC(=O)O.CC(=O)O.O.O.[Cr].[Cr].[Cr]
[1]
  outcome: inactive
[2]
  Potency: inactive
[3]
  outcome: inactive
[4]
  outcome: inactive
[5]
  outcome: inactive
[6]
  Potency: inactive
[15]
  Potency: inactive
[9]
  Potency: inactive
[10]
  Potency: inactive
[12]
  Potency: inactive
[13]
  Potency: inactive
[14]
  Potency: inactive

## CNC(C)(C)Cc1ccccc1
[2]
  fluorescence, % of fluorescent control: -0.0376% [at 18.6 µM]
[3]
  activity change: 0.136% [at 18.6 µM]
[4]
  fluorescence, % of fluorescent control: -0.277% [at 18.6 µM]
[5]
  fluorescence, % of Rose Bengal: -0.143% [at 18.6 µM]
[6]
  fluorescence, % of fluorescent control: -0.0785% [at 18.6 µM]
[18]
  fluorescence, % of fluorescein control: 0.134% [at 18.6 µM]
[15]
  fluorescence, % of fluorescent control: -0.0567% [at 18.6 µM]
[7]
  Potency: inactive
[8]
  Potency: inactive
[9]
  Potency: inactive
[10]
  Potency: inactive
[11]
  Potency: inactive
[12]
  Potency: inactive
[13]
  Potency: inactive
[14]
  Potency: inactive

## CC(C)N(C(=O)CCl)c1ccccc1
[1]
  outcome: inactive
[2]
  Potency: inactive
[3]
  outcome: inactive
[4]
  outcome: inactive
[5]
  outcome: inactive
[6]
  Potency: inactive
[15]
  Potency: inactive
[8]
  Potency: 24.5 µM (active)
[9]
  Potency: 54.9 µM (active)
[10]
  Potency: 21.7 µM (active) and 17.2 µM (active)
[12]
  Potency: 9.69 µM (active) and 7.7 µM (active)
[19]
  Potency: 8.71 µM (active) and 6.92 µM (active)
[20]
  outcome: inactive
[16]
  outcome: inactive
[17]
  Potency: 30.6 µM (active) and 21.7 µM (active)
